Our source for the outcome and AC50 values is PubChem BioAssay (EPA / NIEHS).

Holding throughout (conditions): mRNA level, 48 h; actives raise or lower the signal
Read-out in assay [1]: ABC Transporter (ABCC2), ABCC2 (gene 1244)
Nature of the assay: LTEA_HepaRG_ABCC2: Life Technologies and Expression Analysis (LTEA) Assay for ABC Transporter (ABCC2) using HepaRG (AID 2283464). The essentials:
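Gene expression of ABCC2 was determined by qRT-PCR in HepaRG cells exposed 48 h to chemicals (highest 100 uM, half-log dilutions). Activity was fitted in both directions relative to 0.5% DMSO vehicle.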

Read-out in assay [2]: Broad substrate specificity ATP-binding cassette transporter ABCG2 (Homo sapiens) (UniProt Q9UNQ0)
Nature of the assay: LTEA_HepaRG_ABCG2: Life Technologies and Expression Analysis (LTEA) Assay for ABC Transporter (ABCG2) using HepaRG (AID 2283465). The essentials:
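HepaRG, 48 h exposure, 8-pt half-log series from 100 uM, 0.5% DMSO vehicle, duplicates. Readout: ABCG2 transcript by qRT-PCR (Fluidigm array), housekeeping-normalized; bidirectional curve fit relative to DMSO baseline.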

Read-out in assay [3]: ATP-citrate lyase (ACLY), ACLY (gene 47)
The assay can be described thus: LTEA_HepaRG_ACLY: Life Technologies and Expression Analysis (LTEA) Assay for ATP-citrate lyase (ACLY) using HepaRG (AID 2283466). In a few lines: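 qRT-PCR readout of ACLY transcript after 48 h chemical treatment of HepaRG cells; expression normalized to three housekeeping genes. Eight-point half-log series, highest 100 uM, 0.5% DMSO vehicle. Gain or loss fitted against DMSO baseline.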

Read-out in assay [4]: Peroxisomal acyl-coenzyme A oxidase 1 (ACOX1) gene, ACOX1 (gene 51)
Nature of the assay: LTEA_HepaRG_ACOX1: Life Technologies and Expression Analysis (LTEA) Assay for Peroxisomal acyl-coenzyme A oxidase 1 (ACOX1) gene using HepaRG (AID 2283467). The essentials: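 HepaRG, 48 h chemical exposure, 8-pt half-log series from 100 uM top, 0.5% DMSO vehicle, duplicates. Readout: ACOX1 mRNA by Fluidigm qRT-PCR, housekeeping-normalized; bidirectional fit vs DMSO baseline.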

Read-out in assay [5]: Alkaline Phosphatase, Placental (ALPP) gene, ALPP (gene 250)
The assay can be described thus: LTEA_HepaRG_ALPP: Life Technologies and Expression Analysis (LTEA) Assay for Alkaline Phosphatase, Placental (ALPP) gene using HepaRG (AID 2283468). The essentials:
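Expression of ALPP was quantified by qRT-PCR against three housekeeping genes in human HepaRG cultures treated for 48 h with an eight-point concentration series up to 100 uM. Activity in either direction was fitted relative to 0.5% DMSO.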

Read-out in assay [6]: Bcl-2 (BAD) gene, BAD (gene 572)
The assay can be described thus: LTEA_HepaRG_BAD: Life Technologies and Expression Analysis (LTEA) Assay for Bcl-2 (BAD) gene using HepaRG (AID 2283469). In a few lines:
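HepaRG, 48 h exposure, 8-pt half-log curve from 100 uM in 0.5% DMSO, duplicates. Readout: TaqMan qRT-PCR for BAD mRNA, housekeeping-normalised (ACTB/GAPDH/POLR2A); gain or loss fitted against DMSO baseline.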

Read-out in assay [7]: adenosine kinase (ADK) gene, ADK (gene 132)
Nature of the assay: LTEA_HepaRG_ADK: Life Technologies and Expression Analysis (LTEA) Assay for adenosine kinase (ADK) gene using HepaRG (AID 2283471). In a few lines: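 ADK expression quantified by qRT-PCR, normalised to three housekeeping genes, after 48 h exposure of HepaRG cells to eight concentrations (top 100 uM, half-log steps, duplicate, 0.5% DMSO). Up- or down-regulation fitted relative to vehicle.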

Read-out in assay [8]: Alpha-fetoprotein (AFP) gene, AFP (gene 174)
Nature of the assay: LTEA_HepaRG_AFP: Life Technologies and Expression Analysis (LTEA) Assay for Alpha-fetoprotein (AFP) gene using HepaRG (AID 2283472).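 Also: AFP transcript by TaqMan qRT-PCR normalized to ACTB GAPDH and POLR2A.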 In a few lines: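 Chemicals were tested on differentiated HepaRG cells for 48 hours at eight concentrations up to 100 uM, with 0.5% DMSO as vehicle. AFP expression was then quantified by qRT-PCR and analyzed for gain or loss relative to DMSO.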

Read-out in a further assay: BCL2L11 (gene 10018)
Nature of the assay: LTEA_HepaRG_BCL2L11: Life Technologies and Expression Analysis (LTEA) Assay for Bcl-2 (BCL2L11) gene using HepaRG (AID 2283473). The essentials: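 Cells were plated, cultured 48 h, switched to serum-free induction medium, then dosed in duplicate for 48 h at eight half-log concentrations up to 100 uM. Lysates underwent RNA isolation and TaqMan qRT-PCR; gain or loss versus DMSO was fitted.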

Read-out in assay [9]: Apolipoprotein A-V (APOA5) gene, APOA5 (gene 116519)
Nature of the assay: LTEA_HepaRG_APOA5: Life Technologies and Expression Analysis (LTEA) Assay for Apolipoprotein A-V (APOA5) gene using HepaRG (AID 2283474). In a few lines:
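Human liver HepaRG cells are treated 48 h with test chemicals (100 uM top, half-log dilutions, 0.5% DMSO). APOA5 mRNA induction or loss is measured by qRT-PCR relative to vehicle.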

Read-out in assay [10]: Apoptosis regulator Bcl-2 (Homo sapiens) (UniProt P10415)
The assay can be described thus: LTEA_HepaRG_BCL2: Life Technologies and Expression Analysis (LTEA) Assay for Bcl-2 gene using HepaRG (AID 2283475). In a few lines:
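Plated human HepaRG cells are exposed to test chemicals for 48 h across eight concentrations from 100 uM downward in half-log steps (0.5% DMSO). BCL2 expression is then measured by qRT-PCR with housekeeping normalisation and fitted bidirectionally against vehicle.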

Read-out in assay [11]: Bcl-2 (BID) gene, BID (gene 637)
Nature of the assay: LTEA_HepaRG_BID: Life Technologies and Expression Analysis (LTEA) Assay for Bcl-2 (BID) gene using HepaRG (AID 2283476). The essentials: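 Cells are plated, cultured 48 h, switched to serum-free induction medium, then dosed 48 h (100 uM top, half-log steps, 0.5% DMSO). RNA is isolated and BID expression read by qRT-PCR.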

Read-out in the next assay: Caspase-3 (Homo sapiens) (UniProt P42574)
Nature of the assay: LTEA_HepaRG_CASP3: Life Technologies and Expression Analysis (LTEA) Assay for cysteine-aspartic acid protease (CASP3) using HepaRG (AID 2283477). The essentials: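 In HepaRG liver cells dosed for 48 h at up to 100 uM (eight-point, duplicate), CASP3 expression changes are scored by qRT-PCR. Activity is fitted in both directions with 0.5% DMSO as baseline.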

Read-out in assay [12]: cysteine-aspartic acid protease (CASP8), CASP8 (gene 841)
Nature of the assay: LTEA_HepaRG_CASP8: Life Technologies and Expression Analysis (LTEA) Assay for cysteine-aspartic acid protease (CASP8) using HepaRG (AID 2283480). In a few lines: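 qRT-PCR readout of CASP8 mRNA, normalized to three housekeeping genes, after 48 h chemical exposure of HepaRG cells; 8-point half-log series, top 100 uM, 0.5% DMSO vehicle. Bidirectional curve fitting against DMSO baseline.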

Read-out in assay [13]: Cytochrome P450 (CYP2B6), CYP2B6 (gene 1555)
The assay can be described thus: LTEA_HepaRG_CYP2B6: Life Technologies and Expression Analysis (LTEA) Assay for Cytochrome P450 (CYP2B6) using HepaRG (AID 2283481). In a few lines:
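Using 48 h treatment of HepaRG cells in serum-free induction medium, concentrations spanned half-log steps from 100 uM in 0.5% DMSO vehicle. CYP2B6 mRNA induction or loss is scored by qRT-PCR against DMSO.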

Read-out in assay [14]: Cytochrome P450 2C19 (Homo sapiens) (UniProt P33261)
The assay can be described thus: LTEA_HepaRG_CYP2C19: Life Technologies and Expression Analysis (LTEA) Assay for CYP2C19 using HepaRG (AID 2283482). The essentials:
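Human HepaRG liver cells received test chemicals for 48 h (highest 100 uM, half-log dilutions in 0.5% DMSO). CYP2C19 mRNA induction or loss is read by multiplexed qRT-PCR and fitted in both directions versus vehicle.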

Read-out in the next assay: CYP2C8 (gene 1558)
Nature of the assay: LTEA_HepaRG_CYP2C8: Life Technologies and Expression Analysis (LTEA) Assay for CYP2C8 using HepaRG (AID 2283483). The essentials: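 HepaRG (human liver line), 48 h chemical exposure, 8-pt half-log series from 100 uM, 0.5% DMSO vehicle. Readout: CYP2C8 transcript by qRT-PCR, housekeeping-normalized. Bidirectional fit vs DMSO baseline.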

Read-out in assay [15]: Cytochrome P450 (CYP1A2), CYP1A2 (gene 1544)
Nature of the assay: LTEA_HepaRG_CYP1A2: Life Technologies and Expression Analysis (LTEA) Assay for Cytochrome P450 (CYP1A2) using HepaRG (AID 2283479).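 As to AC50: TaqMan qRT-PCR transcript level normalized to ACTB GAPDH and POLR2A.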 In a few lines:
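Assesses CYP1A2 mRNA in human HepaRG liver cells after 48 h chemical exposure at up to 100 uM. Values come from qRT-PCR with bidirectional curve fitting relative to DMSO.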

Read-out in assay [16]: Bcl-2 (BAX) gene, BAX (gene 581)
Nature of the assay: LTEA_HepaRG_BAX: Life Technologies and Expression Analysis (LTEA) Assay for Bcl-2 (BAX) gene using HepaRG (AID 2283470). The essentials: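 Cells were thawed, plated for 48 h, moved to serum-free induction medium and dosed for 48 h (highest concentration 100 uM, half-log steps, 0.5% DMSO). Total RNA was then analysed for BAX expression by qRT-PCR.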

Read-out in assay [17]: Cytochrome P450 (CYP24A1), CYP24A1 (gene 1591)
Nature of the assay: LTEA_HepaRG_CYP24A1: Life Technologies and Expression Analysis (LTEA) Assay for Cytochrome P450 (CYP24A1) using HepaRG (AID 2283478). In a few lines:
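Human liver HepaRG cultures receive each chemical for 48 h across an eight-point half-log series topping at 100 uM in 0.5% DMSO. Induction or suppression of CYP24A1 mRNA is scored relative to vehicle after housekeeping-gene normalization.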

As usually defined, the AC50 is the midpoint of the concentration-response curve, whichever way the signal moves.

Values joined by “and” are separate entries in the source; they are usually repeats but may differ in a detail not shown here. Equal entries are not always repeated. Some compounds were tested as several samples or in several runs, with calls that do not always agree. Active and inactive are the calls of the source. The calls were made as follows: active = hit-call score of the fitted dose curve at least 0.9, where 1 is the maximum; inactive = score below 0.9.

Caspase-3 (Homo sapiens), sequence (P42574 whole entry, looked up): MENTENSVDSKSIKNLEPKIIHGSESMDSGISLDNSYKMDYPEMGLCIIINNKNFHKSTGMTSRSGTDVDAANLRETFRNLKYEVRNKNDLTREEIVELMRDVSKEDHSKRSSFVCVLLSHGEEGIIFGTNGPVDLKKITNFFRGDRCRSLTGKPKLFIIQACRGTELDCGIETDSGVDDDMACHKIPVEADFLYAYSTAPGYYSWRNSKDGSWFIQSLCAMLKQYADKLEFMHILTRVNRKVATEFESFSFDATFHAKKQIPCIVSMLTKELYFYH
Broad substrate specificity ATP-binding cassette transporter ABCG2 (Homo sapiens), sequence (Q9UNQ0 whole entry, looked up): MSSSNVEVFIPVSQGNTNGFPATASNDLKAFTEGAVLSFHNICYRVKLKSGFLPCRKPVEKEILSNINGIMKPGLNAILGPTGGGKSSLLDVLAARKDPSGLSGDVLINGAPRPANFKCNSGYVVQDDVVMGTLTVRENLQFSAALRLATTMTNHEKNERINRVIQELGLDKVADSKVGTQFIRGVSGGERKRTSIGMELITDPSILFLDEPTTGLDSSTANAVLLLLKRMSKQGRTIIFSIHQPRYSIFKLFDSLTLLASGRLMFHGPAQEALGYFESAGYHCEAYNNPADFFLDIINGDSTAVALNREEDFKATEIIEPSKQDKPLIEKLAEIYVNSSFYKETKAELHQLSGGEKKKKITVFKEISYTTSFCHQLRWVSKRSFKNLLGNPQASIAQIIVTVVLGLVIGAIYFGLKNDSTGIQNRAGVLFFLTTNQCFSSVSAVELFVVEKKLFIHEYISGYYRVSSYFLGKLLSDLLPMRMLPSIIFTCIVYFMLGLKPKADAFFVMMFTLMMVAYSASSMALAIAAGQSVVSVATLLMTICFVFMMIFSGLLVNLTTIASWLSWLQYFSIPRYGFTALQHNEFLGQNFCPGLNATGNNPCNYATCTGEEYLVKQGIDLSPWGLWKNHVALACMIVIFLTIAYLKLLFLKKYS
Cytochrome P450 2C19 (Homo sapiens), sequence (P33261 whole entry, looked up): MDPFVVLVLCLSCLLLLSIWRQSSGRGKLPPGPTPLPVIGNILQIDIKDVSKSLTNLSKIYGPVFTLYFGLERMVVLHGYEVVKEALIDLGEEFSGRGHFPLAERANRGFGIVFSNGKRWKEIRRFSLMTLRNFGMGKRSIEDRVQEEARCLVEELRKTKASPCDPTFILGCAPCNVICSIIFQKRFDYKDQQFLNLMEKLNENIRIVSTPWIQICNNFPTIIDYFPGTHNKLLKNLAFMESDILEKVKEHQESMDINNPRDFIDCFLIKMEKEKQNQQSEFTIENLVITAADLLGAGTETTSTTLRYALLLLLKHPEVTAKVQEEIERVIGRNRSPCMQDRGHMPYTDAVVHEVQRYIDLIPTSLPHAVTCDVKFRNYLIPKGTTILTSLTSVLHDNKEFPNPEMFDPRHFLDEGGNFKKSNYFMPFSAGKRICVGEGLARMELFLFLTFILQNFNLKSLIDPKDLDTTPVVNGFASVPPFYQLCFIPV
Apoptosis regulator Bcl-2 (Homo sapiens), sequence (P10415 whole entry, looked up): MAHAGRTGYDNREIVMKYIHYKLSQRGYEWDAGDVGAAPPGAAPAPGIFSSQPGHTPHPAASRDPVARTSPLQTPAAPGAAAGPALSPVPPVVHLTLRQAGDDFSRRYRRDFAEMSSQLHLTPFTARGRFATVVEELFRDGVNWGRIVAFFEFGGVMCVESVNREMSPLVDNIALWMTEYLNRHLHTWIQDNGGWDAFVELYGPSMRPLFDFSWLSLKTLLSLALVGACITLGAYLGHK

`CC(=O)S[C@@H]1CC2=CC(=O)CC[C@]2(C)[C@H]2CC[C@@]3(C)[C@@H](CC[C@@]34CCC(=O)O4)[C@H]12`: the molecule was called inactive (in assay [1]; in assay [2]; in assay [3]; in assay [5]; in assay [6]; with BCL2L11 (gene 10018)). The call in [10], in assay [11] and in [12] was inactive. The half-maximal activity concentration (AC50) was 50 µM (active) in assay [4]; 50 µM (active) in assay [7]; 43.4 µM (active) in [8]; 61.8 µM (active) in [9]; 50 µM (active) with Caspase-3 (Homo sapiens); 52.6 µM (active) in [13]. In addition, the AC50 in [14] is 78.3 µM (active); with CYP2C8 (gene 1558) it was 82.1 µM (active).

Turning to `CC(C)(c1ccc(O)cc1)c1ccc(O)cc1`, the molecule was called inactive in [1], in assay [2], in [4], in assay [5], in assay [6] and in assay [7]. The molecule was classed as inactive (in the assay with BCL2L11 (gene 10018); in assay [9]; in assay [10]; in assay [11]; with Caspase-3 (Homo sapiens); in [12]). Also, the molecule was called inactive (in assay [14]; in the assay with CYP2C8 (gene 1558)). The AC50 in [4] was 0.199 µM (active); in assay [15], 50 µM (active); in [13] it was 50 µM (active) and 31.1 µM (active) and 64.4 µM (active); in [14] it was 37.1 µM (active).

Take `COC(=O)c1ccc(I)cc1S(=O)(=O)NC(=O)Nc1nc(C)nc(OC)n1`: the outcome in assay [1], in assay [2], in assay [3], in [4], in assay [5] and in assay [6] was inactive. Moreover, the molecule was classed as inactive (in assay [7]; with BCL2L11 (gene 10018); in assay [9]; in assay [10]; in [11]; with Caspase-3 (Homo sapiens)). Also, the result in assay [12], in assay [13] and in assay [14] was inactive. Moreover, the AC50 in assay [15] is 50 µM (active).

In the case of `CCOC(=O)C(C)Oc1ccc(Oc2nc3ccc(Cl)cc3o2)cc1` (stereo unspecified), the outcome in [1], in assay [2], in assay [4], in assay [5], in assay [6] and in assay [16] was inactive. Also, the molecule was classed as inactive (in [7]; in the assay with BCL2L11 (gene 10018); in [10]; in assay [11]; with Caspase-3 (Homo sapiens); in assay [17]). For the same molecule, the molecule was classed as inactive in [15] and in [12]. Further, the AC50 in [9] was 11.5 µM (active); in assay [13], 3.22 µM (active); in assay [14] it was 14 µM (active).

`CCCOC(=O)NCCCN(C)C`: the result in [1], in assay [2], in [3], in assay [4], in assay [5] and in [6] was inactive. In addition, the molecule was classed as inactive (in assay [16]; in [7]; with BCL2L11 (gene 10018); in [9]; in assay [10]; in assay [11]). Moreover, the molecule was classed as inactive (with Caspase-3 (Homo sapiens); in assay [15]; in assay [12]; in [13]; in assay [14]).

`O=C(O)C1(C(=O)Nc2ccc(Cl)cc2Cl)CC1`: the AC50 was 66.4 µM (active) in [1]; 78.2 µM (active) in assay [2]; 81.2 µM (active) in assay [4]; 79.4 µM (active) in assay [7]; 74.9 µM (active) in [9]; 28.4 µM (active) in the assay with Caspase-3 (Homo sapiens). Besides, the AC50 in assay [13] is 66.9 µM (active); in assay [14], 76.5 µM (active). Further, the call (in assay [3]; in assay [5]; in assay [6]; with BCL2L11 (gene 10018); in assay [10]; in assay [11]) was inactive. Further, the molecule was called inactive in [15] and in assay [12].
